Source: PubChem
Hits are enriched below; roughly 4.1% of the tested compounds scored in any of these assays.
DAX1 inh-1 – inhibits human nuclear receptor DAX1. P51843. HEK293 Gal4-DAX1 luciferase reporter, luminescence. inhibition, % at 6.75 µM. 340,000 tested, 0.99% active;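 active = inhibition above the mean over all tested compounds plus 3 SD, cut at about 4.2% in these data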;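 also: 0% = DAX1-transfected cells with DMSO and 100% = empty-vector control cells with DMSO; inhibition shows as a rise in luminescence from relieved DAX1 repression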
Target sequence (P51843 207-470 limits assumed): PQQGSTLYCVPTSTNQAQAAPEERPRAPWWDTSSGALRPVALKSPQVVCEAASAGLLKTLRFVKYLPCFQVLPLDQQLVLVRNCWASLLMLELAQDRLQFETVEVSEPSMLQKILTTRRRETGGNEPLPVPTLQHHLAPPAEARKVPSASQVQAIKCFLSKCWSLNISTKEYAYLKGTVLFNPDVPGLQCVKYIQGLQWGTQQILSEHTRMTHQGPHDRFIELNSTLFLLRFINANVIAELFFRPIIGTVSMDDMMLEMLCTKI
hcDAF-12 act – activates DAF-12 receptor from parasite H. contortus | HEK293 hcDAF-12 lit1-tk-luc reporter, luminescence; 0% DMSO, 100% Δ7-dafachronic acid | 370,000 tested, 1.4% active | activation, % at 6.8 µM | AID 652067;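 active = activation above the mean of all tested compounds plus 3 SD, cut at about 5.5% in these data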;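 also: 100% = response to 3 µM Δ7-dafachronic acid high control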
hgDAF12 agonist – hgDAF-12 agonism, primary luciferase screen; activation, % at 6.8 µM; HEK293 GAL4-hgDAF12 UAS-luciferase reporter, agonist luminescence; normalized to butyrate control; 370,000 tested, 1.8% active;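 active = activation above a cutoff set at the mean of all screened compounds plus 3 SD, cut at about 10% in these data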;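 also: 0% = DMSO wells and 100% = sodium butyrate wells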
ssDAF-12 act – activates DAF-12 receptor from parasite S. stercoralis | HEK293 ssDAF-12/GRIP1 lit1-tk-luc reporter, luminescence; % of 3 µM dafachronic acid response | activation, % at 6.8 µM | 370,000 tested, 1% active | AID 652126;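 active = activation above the mean over all tested compounds plus 3 SD, cut at about 0.9% in these data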;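 also: 0% = DMSO-only wells and 100% = 3 µM delta7-dafachronic acid wells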
DAX1 inh-2 – blocks DAX1 repression of SF-1 activated StAR promoter. HEK293T StAR-luciferase reporter, SF-1/DAX-1 repression relief. inhibition, % at 6.8 µM. 370,000 tested, 1.1% active;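 active = inhibition above the mean over all tested compounds plus 3 SD, cut at about 3.6% in these data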;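 also: 0% = DAX-1 cells with DMSO and 100% = cells lacking DAX-1 with DMSO; higher inhibition means more luminescence from relief of DAX-1 repression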
* = called active by the depositor.

Oc1ccc(CNc2cccnc2)c2cccnc12 was read as hcDAF-12 act 0, hgDAF12 agonist 1 and ssDAF-12 act -1.
`O=c1[nH]c(/C=C2\C=Nc3ccccc32)c(O)n1Cc1ccccc1F` gave DAX1 inh-1 -2, hcDAF-12 act 2, hgDAF12 agonist 2, ssDAF-12 act -2 and DAX1 inh-2 -1.
`COC(=O)C1=C(NC(=O)c2ccc(Br)cc2)CCS1` gave DAX1 inh-1 0, hcDAF-12 act 3, hgDAF12 agonist 5, ssDAF-12 act 1 and DAX1 inh-2 0.
Screening CCOC(=O)c1cnc(SCC#N)nc1N returned DAX1 inh-1 6.9*, hcDAF-12 act -2, hgDAF12 agonist 0, ssDAF-12 act 0 and DAX1 inh-2 0.
For CCC(=O)c1ccc(OCC(=O)Nc2nc(-c3cccnc3)cs2)cc1 the results were DAX1 inh-1 -2, hcDAF-12 act 3, hgDAF12 agonist 2, ssDAF-12 act 0 and DAX1 inh-2 1.
For CS(=O)(=O)c1ccc2nc(NC(=O)c3cccc([N+](=O)[O-])c3)sc2c1 the results were DAX1 inh-1 1, hcDAF-12 act 3, hgDAF12 agonist 11*, ssDAF-12 act 0 and DAX1 inh-2 0.
For Cn1ncc(Cl)c1C(=O)NCc1ccc2c(c1)OCO2 the results were DAX1 inh-1 -1, hcDAF-12 act -2, hgDAF12 agonist -1, ssDAF-12 act -1 and DAX1 inh-2 -7.
CCOC(=O)CN1C(=O)N(c2ccc(OC)cc2)[C@H]2CC3c4ccccc4C[C@]3(C)[C@@H](C(=O)N(C)C3CCCCC3)C[C@H]21 (some centres not stated) was read as hcDAF-12 act -2, hgDAF12 agonist -5, ssDAF-12 act -2 and DAX1 inh-2 -2.
For N#CCC[C@@H]1CC[C@]2(CCCN(Cc3ccc(Br)cc3)C2)O1 the results were hcDAF-12 act 2, hgDAF12 agonist -2, ssDAF-12 act 0 and DAX1 inh-2 0.
`CCCOc1ccc(-c2nc(=S)[nH][nH]2)cc1` gave DAX1 inh-1 4.5*, hcDAF-12 act 3, hgDAF12 agonist 6, ssDAF-12 act -1 and DAX1 inh-2 2.
C[C@@H]1ON(C)[C@H]2C[C@H]3c4[nH]c5ccccc5c4CCN3C(=O)[C@@H]12 was read as DAX1 inh-1 -1, hcDAF-12 act 3, hgDAF12 agonist 1, ssDAF-12 act 1.0* and DAX1 inh-2 1.
`FC(F)(F)c1cnc(-c2cnc(-c3ccncc3)nc2)c(Cl)c1` gave DAX1 inh-1 0, hcDAF-12 act -1, hgDAF12 agonist 6, ssDAF-12 act -1 and DAX1 inh-2 0.
COC(=O)[C@@]12C[C@@H](CC(=O)NCc3cccs3)C(=O)N(Cc3ccco3)C1=CCC(C)(C)C2 was read as hcDAF-12 act -1, hgDAF12 agonist 3, ssDAF-12 act -1 and DAX1 inh-2 -1.
For COC(=O)c1ccc2nc(C3CCCCC3)c(Cc3ccccc3)n2c1 the results were hcDAF-12 act 5.9*, hgDAF12 agonist 3, ssDAF-12 act 0 and DAX1 inh-2 1.
For Cc1cc(C(=O)CSc2nnc(-c3ccccc3)n2C)c(C)n1C the results were DAX1 inh-1 -1, hcDAF-12 act 1, hgDAF12 agonist -1, ssDAF-12 act -1 and DAX1 inh-2 0.
CC1Cc2ccccc2N1C(=O)COC(=O)/C=C/c1ccc(F)cc1 (configuration not stated) was read as DAX1 inh-1 0, hcDAF-12 act 1, hgDAF12 agonist -1, ssDAF-12 act -1 and DAX1 inh-2 0.
For COC(=O)c1cc(=O)n(Cc2cccs2)c(=Nc2ccccc2)s1 the results were DAX1 inh-1 4.3*, hcDAF-12 act -1, hgDAF12 agonist 0, ssDAF-12 act -1 and DAX1 inh-2 -1.
Screening CCN(CC)CCN(C(=O)c1ccc(C(=O)c2ccccc2)cc1)c1nc2cc3c(cc2s1)OCO3 returned DAX1 inh-1 0, hcDAF-12 act -1, hgDAF12 agonist 3, ssDAF-12 act -1 and DAX1 inh-2 2.
For CC(=O)c1ccc(Nc2ncnc3c2oc2ccccc23)cc1 the results were DAX1 inh-1 2, hcDAF-12 act 2, hgDAF12 agonist 10, ssDAF-12 act 1.0* and DAX1 inh-2 1.
O=C(NC(=S)Nc1ccc(Br)c(Cl)c1)C1CC1 was read as DAX1 inh-1 1, hcDAF-12 act 5.8*, hgDAF12 agonist 2, ssDAF-12 act 0 and DAX1 inh-2 0.
CC(C)CN(CC(C)C)c1nnc(N)s1 was read as DAX1 inh-1 5.9*, hcDAF-12 act -2, hgDAF12 agonist -2, ssDAF-12 act -1 and DAX1 inh-2 0.
Screening COc1ccc(/C(N)=N/OC(=O)c2c(-c3ccccc3Cl)noc2C)cc1OC returned DAX1 inh-1 0, hcDAF-12 act -1, hgDAF12 agonist 1, ssDAF-12 act -1 and DAX1 inh-2 -3.
For Cc1cccnc1NC(=O)C1COc2ccccc2O1 (configuration not stated) the results were DAX1 inh-1 -1, hcDAF-12 act 1, hgDAF12 agonist 3, ssDAF-12 act 1.4* and DAX1 inh-2 1.
Screening O=C(NNC(=S)Nc1ccccc1)C1CC1 returned DAX1 inh-1 1, hcDAF-12 act 1, hgDAF12 agonist -2, ssDAF-12 act -2 and DAX1 inh-2 1.
Screening Cc1ccc2c(c1)-c1c(cnn1CC(=O)NCCc1ccc(O)cc1)CO2 returned hcDAF-12 act 1, hgDAF12 agonist -1, ssDAF-12 act -2 and DAX1 inh-2 0.
`Cc1ccc(CNC(=O)Cc2csc(Nc3nc(=S)[nH]c4ccccc34)n2)cc1` gave hcDAF-12 act 5, hgDAF12 agonist 2, ssDAF-12 act 0 and DAX1 inh-2 1.
Screening Cc1cc(C)cc(NC(=O)CSc2nnc(CN3CCOCC3)n2C)c1 returned DAX1 inh-1 4.4*, hcDAF-12 act -2, hgDAF12 agonist 3, ssDAF-12 act -1 and DAX1 inh-2 -1.
Screening CN(Cc1ccccc1)C(=O)OCc1cn(Cc2ccccc2F)nn1 returned hcDAF-12 act -1, hgDAF12 agonist 1, ssDAF-12 act -2 and DAX1 inh-2 0.
For CCCc1c(C(=O)Nc2ccc(OC)cc2)cnn1-c1ccccc1 the results were DAX1 inh-1 6.3*, hcDAF-12 act 2, hgDAF12 agonist 3, ssDAF-12 act 0 and DAX1 inh-2 0.
`O=C(c1cc(Cl)cc(Cl)c1)N1CC[C@H]2[C@H](CCCN2Cc2ccc(F)cc2)C1` gave hcDAF-12 act -2, hgDAF12 agonist -1, ssDAF-12 act -1 and DAX1 inh-2 -1.
Screening O=C(N/N=C/c1cc(Cl)ccc1O)c1ccccc1Br returned DAX1 inh-1 -2, hcDAF-12 act -3, hgDAF12 agonist -4, ssDAF-12 act 1.5* and DAX1 inh-2 0.
For CCOC(=O)c1nn(-c2ccc3ccccc3c2)cc1O the results were DAX1 inh-1 1, hcDAF-12 act 2, hgDAF12 agonist 13*, ssDAF-12 act -2 and DAX1 inh-2 4.4*.
